Results as given in ChEMBL document CHEMBL2218924, “A broad activity screen in support of a chemogenomic map for kinase signalling research and drug discovery” (Biochem J, 2013).

Target: Death-associated protein kinase 2 (Homo sapiens) (UniProt Q9UIK4)
Settings: at 10 µM

Chain of Death-associated protein kinase 2 (Homo sapiens) (Q9UIK4 whole entry, looked up): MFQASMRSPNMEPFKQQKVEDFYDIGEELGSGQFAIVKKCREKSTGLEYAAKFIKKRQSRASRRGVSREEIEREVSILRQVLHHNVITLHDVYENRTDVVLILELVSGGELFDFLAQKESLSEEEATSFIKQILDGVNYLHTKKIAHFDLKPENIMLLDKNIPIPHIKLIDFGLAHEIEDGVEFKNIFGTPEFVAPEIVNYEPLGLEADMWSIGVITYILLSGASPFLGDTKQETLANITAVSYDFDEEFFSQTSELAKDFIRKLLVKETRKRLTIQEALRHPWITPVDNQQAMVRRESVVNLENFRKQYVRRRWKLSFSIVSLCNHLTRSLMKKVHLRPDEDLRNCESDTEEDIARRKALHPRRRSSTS

Question: Which residual activity does the source give for `CC(C)(C)c1cc(C=C(C#N)C#N)cc(Br)c1O` here?
Answer: 103%

Question: How did the residual activity turn out when `COc1ccc2c(c1)/C(=C/c1cnc[nH]1)C(=O)N2` was run?
Answer: 51%

Question: Which residual activity does the source give for `COc1cc(OC)c(/C=C2\C(=O)Nc3ccccc32)c(OC)c1` here?
Answer: 95%

Question: With `COc1ccc2c(c[n+](C)c3c4cc5c(cc4ccc23)OCO5)c1OC` as the compound, how does the residual activity read?
Answer: 91%

Question: How did the residual activity turn out when `O=c1[nH]c2ccccc2n1C1CCN(Cc2ccc(-c3nc4cc5[nH]cnc5cc4nc3-c3ccccc3)cc2)CC1` was run?
Answer: 78%

Question: Which residual activity does the source give for `CCn1cnc2c(Nc3cccc(Cl)c3)nc(N[C@@H]3CCCC[C@@H]3N)nc21` here?
Answer: 76%

Question: Which residual activity does the source give for `COC(=O)[C@@]1(O)C[C@H]2O[C@]1(C)n1c3ccccc3c3c4c(c5c6ccccc6n2c5c31)C(=O)NC4` here?
Answer: -3%

Question: For `O=C1c2ccccc2-c2nc3nnnn3nc21`, which residual activity is on record?
Answer: 114%

Question: How did the residual activity turn out when `C[S+]([O-])c1ccc(-c2nc(-c3ccc(F)cc3)c(-c3ccncc3)[nH]2)cc1` (configuration not stated) was run?
Answer: 103%

Question: `O=C1Nc2ccc3ncsc3c2/C1=C/c1c[nH]cn1` was tested. Which residual activity did it give?
Answer: 32%

Question: How did the residual activity turn out when `O=[N+]([O-])/C=C/c1ccc2c(c1)OCO2` was run?
Answer: 127%

Question: Which residual activity does the source give for `O=C1NC(=O)c2c1c1c3ccccc3n3c1c1c2c2ccccc2n1C1CCC3O1` here?
Answer: 20%

Question: How did the residual activity turn out when `COc1cc2ncnc(Nc3ccc(OCc4ccccc4)cc3)c2cc1OC` was run?
Answer: 112%

Target: T1, Serine/threonine-protein kinase DCLK2 (Homo sapiens) (UniProt Q8N568)
T1 sequence (whole entry): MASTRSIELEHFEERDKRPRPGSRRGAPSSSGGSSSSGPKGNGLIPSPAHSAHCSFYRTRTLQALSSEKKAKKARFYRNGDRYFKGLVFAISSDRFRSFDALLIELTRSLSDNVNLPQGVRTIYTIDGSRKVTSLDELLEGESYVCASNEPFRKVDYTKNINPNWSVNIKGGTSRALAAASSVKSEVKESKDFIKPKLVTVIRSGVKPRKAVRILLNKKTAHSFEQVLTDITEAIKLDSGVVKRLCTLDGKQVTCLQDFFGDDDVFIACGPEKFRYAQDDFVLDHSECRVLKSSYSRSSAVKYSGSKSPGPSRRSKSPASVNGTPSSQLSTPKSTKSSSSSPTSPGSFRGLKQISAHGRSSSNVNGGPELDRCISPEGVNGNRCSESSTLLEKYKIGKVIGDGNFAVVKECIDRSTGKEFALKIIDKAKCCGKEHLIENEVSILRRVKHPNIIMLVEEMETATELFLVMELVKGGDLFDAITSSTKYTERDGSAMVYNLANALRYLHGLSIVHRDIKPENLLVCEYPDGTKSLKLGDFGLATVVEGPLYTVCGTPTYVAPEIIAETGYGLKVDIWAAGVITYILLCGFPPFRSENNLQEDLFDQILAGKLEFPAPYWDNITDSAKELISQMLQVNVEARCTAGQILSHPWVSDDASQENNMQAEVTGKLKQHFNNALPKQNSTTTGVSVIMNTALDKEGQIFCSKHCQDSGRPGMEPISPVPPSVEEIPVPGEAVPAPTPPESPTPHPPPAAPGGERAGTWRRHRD
Settings: at 1 µM

Question: For `CC(C)(C)c1cc(C=C(C#N)C#N)cc(Br)c1O`, which residual activity is on record?
Answer: 109%

Question: Which residual activity does the source give for `CC(C)[C@H](CO)Nc1nc(Nc2cccc(Cl)c2)c2ncn(C(C)C)c2n1` here?
Answer: 128%

Question: How did the residual activity turn out when `COc1ccc2c(c[n+](C)c3c4cc5c(cc4ccc23)OCO5)c1OC` was run?
Answer: 98%

Question: `O=c1[nH]c2ccccc2n1C1CCN(Cc2ccc(-c3nc4cc5[nH]cnc5cc4nc3-c3ccccc3)cc2)CC1` was tested. Which residual activity did it give?
Answer: 87%

Question: With `c1cc(-c2cnn3cc(-c4ccc(OCCN5CCCCC5)cc4)cnc23)ccn1` as the compound, how does the residual activity read?
Answer: 124%

Question: With `CCn1cnc2c(Nc3cccc(Cl)c3)nc(N[C@@H]3CCCC[C@@H]3N)nc21` as the compound, how does the residual activity read?
Answer: 124%

Question: How did the residual activity turn out when `COC(=O)[C@@]1(O)C[C@H]2O[C@]1(C)n1c3ccccc3c3c4c(c5c6ccccc6n2c5c31)C(=O)NC4` was run?
Answer: 75%

Question: Which residual activity does the source give for `C[S+]([O-])c1ccc(-c2nc(-c3ccc(F)cc3)c(-c3ccncc3)[nH]2)cc1` (configuration not stated) here?
Answer: 132%

Question: How did the residual activity turn out when `O=C1Nc2ccc3ncsc3c2/C1=C/c1c[nH]cn1` was run?
Answer: 55%

Question: With `O=[N+]([O-])/C=C/c1ccc2c(c1)OCO2` as the compound, how does the residual activity read?
Answer: 63%

Question: How did the residual activity turn out when `COc1cc2ncnc(Nc3ccc(OCc4ccccc4)cc3)c2cc1OC` was run?
Answer: 89%

Target: T1, Serine/threonine-protein kinase DCLK2 (Homo sapiens)
Settings: at 10 µM

Question: Which residual activity does the source give for `CC(C)[C@H](CO)Nc1nc(Nc2cccc(Cl)c2)c2ncn(C(C)C)c2n1` here?
Answer: 139%

Question: For `COc1ccc2c(c[n+](C)c3c4cc5c(cc4ccc23)OCO5)c1OC`, which residual activity is on record?
Answer: 90%

Question: How did the residual activity turn out when `O=c1[nH]c2ccccc2n1C1CCN(Cc2ccc(-c3nc4cc5[nH]cnc5cc4nc3-c3ccccc3)cc2)CC1` was run?
Answer: 98%

Question: For `c1cc(-c2cnn3cc(-c4ccc(OCCN5CCCCC5)cc4)cnc23)ccn1`, which residual activity is on record?
Answer: 76%

Question: For `CCn1cnc2c(Nc3cccc(Cl)c3)nc(N[C@@H]3CCCC[C@@H]3N)nc21`, which residual activity is on record?
Answer: 67%

Question: For `COC(=O)[C@@]1(O)C[C@H]2O[C@]1(C)n1c3ccccc3c3c4c(c5c6ccccc6n2c5c31)C(=O)NC4`, which residual activity is on record?
Answer: 41%

Question: For `C[S+]([O-])c1ccc(-c2nc(-c3ccc(F)cc3)c(-c3ccncc3)[nH]2)cc1` (configuration not stated), which residual activity is on record?
Answer: 111%

Question: Which residual activity does the source give for `O=C1Nc2ccc3ncsc3c2/C1=C/c1c[nH]cn1` here?
Answer: 17%

Question: Which residual activity does the source give for `O=[N+]([O-])/C=C/c1ccc2c(c1)OCO2` here?
Answer: 68%

Question: With `COc1cc2ncnc(Nc3ccc(OCc4ccccc4)cc3)c2cc1OC` as the compound, how does the residual activity read?
Answer: 112%

Target: T2, Discoidin domain-containing receptor 2 (Homo sapiens) (UniProt Q16832)
T2 sequence (whole entry): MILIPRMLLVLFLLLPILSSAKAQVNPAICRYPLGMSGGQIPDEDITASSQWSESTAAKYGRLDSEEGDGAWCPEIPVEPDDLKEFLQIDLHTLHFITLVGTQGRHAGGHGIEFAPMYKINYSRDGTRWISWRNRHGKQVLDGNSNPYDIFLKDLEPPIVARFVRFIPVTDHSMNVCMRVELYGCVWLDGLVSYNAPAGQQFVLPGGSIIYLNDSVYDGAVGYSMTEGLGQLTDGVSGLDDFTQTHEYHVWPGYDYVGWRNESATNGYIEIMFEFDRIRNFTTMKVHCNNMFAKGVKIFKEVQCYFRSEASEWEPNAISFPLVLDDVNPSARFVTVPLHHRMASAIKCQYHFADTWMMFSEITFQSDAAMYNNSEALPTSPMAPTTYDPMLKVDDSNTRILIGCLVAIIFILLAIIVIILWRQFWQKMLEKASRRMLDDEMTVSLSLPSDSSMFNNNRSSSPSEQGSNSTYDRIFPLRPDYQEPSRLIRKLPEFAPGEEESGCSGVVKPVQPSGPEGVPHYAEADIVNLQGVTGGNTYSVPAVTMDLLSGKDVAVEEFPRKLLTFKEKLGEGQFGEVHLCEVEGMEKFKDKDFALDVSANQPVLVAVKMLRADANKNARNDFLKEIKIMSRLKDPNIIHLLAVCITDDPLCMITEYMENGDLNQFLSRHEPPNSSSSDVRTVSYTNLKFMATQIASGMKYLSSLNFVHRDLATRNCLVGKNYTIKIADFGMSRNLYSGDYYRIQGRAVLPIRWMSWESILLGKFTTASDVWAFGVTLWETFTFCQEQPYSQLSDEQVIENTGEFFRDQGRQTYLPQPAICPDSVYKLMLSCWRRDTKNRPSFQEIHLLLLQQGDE
Settings: at 1 µM

Question: With `CC(C)(C)c1cc(C=C(C#N)C#N)cc(Br)c1O` as the compound, how does the residual activity read?
Answer: 115%

Question: How did the residual activity turn out when `N/C(=N\[N+](=O)[O-])N/N=C\c1ccc(-c2cccc([N+](=O)[O-])c2)o1` was run?
Answer: 100%

Question: With `CC(C)[C@H](CO)Nc1nc(Nc2cccc(Cl)c2)c2ncn(C(C)C)c2n1` as the compound, how does the residual activity read?
Answer: 91%

Question: For `COc1cc(OC)c(/C=C2\C(=O)Nc3ccccc32)c(OC)c1`, which residual activity is on record?
Answer: 97%

Question: `O=c1[nH]c2ccccc2n1C1CCN(Cc2ccc(-c3nc4cc5[nH]cnc5cc4nc3-c3ccccc3)cc2)CC1` was tested. Which residual activity did it give?
Answer: 109%

Question: `COC(=O)[C@@]1(O)C[C@H]2O[C@]1(C)n1c3ccccc3c3c4c(c5c6ccccc6n2c5c31)C(=O)NC4` was tested. Which residual activity did it give?
Answer: 56%

Question: With `C[S+]([O-])c1ccc(-c2nc(-c3ccc(F)cc3)c(-c3ccncc3)[nH]2)cc1` (configuration not stated) as the compound, how does the residual activity read?
Answer: 94%

Question: With `O=C1Nc2ccc3ncsc3c2/C1=C/c1c[nH]cn1` as the compound, how does the residual activity read?
Answer: 113%

Question: How did the residual activity turn out when `O=[N+]([O-])/C=C/c1ccc2c(c1)OCO2` was run?
Answer: 100%

Question: With `O=C1NC(=O)c2c1c1c3ccccc3n3c1c1c2c2ccccc2n1C1CCC3O1` as the compound, how does the residual activity read?
Answer: 77%

Question: How did the residual activity turn out when `COc1cc2ncnc(Nc3ccc(OCc4ccccc4)cc3)c2cc1OC` was run?
Answer: 108%

Target: T2, Discoidin domain-containing receptor 2 (Homo sapiens)
Settings: at 10 µM

Question: How did the residual activity turn out when `N/C(=N\[N+](=O)[O-])N/N=C\c1ccc(-c2cccc([N+](=O)[O-])c2)o1` was run?
Answer: 99%

Question: `CC(C)[C@H](CO)Nc1nc(Nc2cccc(Cl)c2)c2ncn(C(C)C)c2n1` was tested. Which residual activity did it give?
Answer: 92%

Question: How did the residual activity turn out when `COc1cc(OC)c(/C=C2\C(=O)Nc3ccccc32)c(OC)c1` was run?
Answer: 90%

Question: For `O=c1[nH]c2ccccc2n1C1CCN(Cc2ccc(-c3nc4cc5[nH]cnc5cc4nc3-c3ccccc3)cc2)CC1`, which residual activity is on record?
Answer: 85%

Question: For `c1cc(-c2cnn3cc(-c4ccc(OCCN5CCCCC5)cc4)cnc23)ccn1`, which residual activity is on record?
Answer: 69%

Question: For `CCn1cnc2c(Nc3cccc(Cl)c3)nc(N[C@@H]3CCCC[C@@H]3N)nc21`, which residual activity is on record?
Answer: 78%

Question: For `COC(=O)[C@@]1(O)C[C@H]2O[C@]1(C)n1c3ccccc3c3c4c(c5c6ccccc6n2c5c31)C(=O)NC4`, which residual activity is on record?
Answer: 17%

Question: Which residual activity does the source give for `C[S+]([O-])c1ccc(-c2nc(-c3ccc(F)cc3)c(-c3ccncc3)[nH]2)cc1` (configuration not stated) here?
Answer: 46%

Question: For `O=C1Nc2ccc3ncsc3c2/C1=C/c1c[nH]cn1`, which residual activity is on record?
Answer: 82%

Question: For `O=[N+]([O-])/C=C/c1ccc2c(c1)OCO2`, which residual activity is on record?
Answer: 97%

Question: With `O=C1NC(=O)c2c1c1c3ccccc3n3c1c1c2c2ccccc2n1C1CCC3O1` as the compound, how does the residual activity read?
Answer: 81%

Question: For `COc1cc2ncnc(Nc3ccc(OCc4ccccc4)cc3)c2cc1OC`, which residual activity is on record?
Answer: 93%
